{"source": "PubChem BioAssay (NCATS)", "note": "Values joined by “and” are separate entries in the source; they are usually repeats but may differ in a detail not shown here. Identical values can stand only once. Values without a mark were called inactive. Records with an inconclusive call do not appear. Active and inactive are the calls of the source. Unless noted, calls come from the whole dose curve; as a rule, active = well fitted cell-killing curve with a large enough effect; inconclusive = small, poorly fitted or top-dose-only effect, or effect the other way; inactive = flat fitted curve, though single readings scatter."}
{"tested_on": "not listed separately", "experiment": "qHTS assay for cell viability of the p53RE-bla HCT-116 cell line (AID 743292); note: % is set by controls: 0 for no effect and ±100 for the full control effect; nearly all actives have a fitted effect of over 55% in size", "conditions": "p53RE-bla HCT-116 viability, ATP luminescence, 16 h; series mostly up to 95 µM; activity change, negative = cytotoxicity: at the top concentration", "in_short": "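Readout: CellTiter-Glo luminescence after 30 min RT. Treatment: compounds in DMSO, 16 h, 37 C. Cells: CellSensor p53RE-bla HCT-116, 4,000/well, preincubated 5 h.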", "units": {"activity change, negative = cytotoxicity": "%"}}
{"compound": "O=C(O)C(Br)Br", "activity change, negative = cytotoxicity": -3.64}
{"compound": "Cc1ccc(OP(=O)(Oc2ccc(C)cc2)Oc2ccc(C)cc2)cc1", "Potency": "inactive"}
{"compound": "Oc1c(Cl)c(Cl)cc(Cl)c1Cl", "activity change, negative = cytotoxicity": -21.9}
{"compound": "Nc1ccc(Cc2ccc(N)c(Cl)c2)cc1Cl", "activity change, negative = cytotoxicity": 2.98}
{"compound": "CN(C)c1ccc(N(C)C)cc1", "activity change, negative = cytotoxicity": -9.5}
{"compound": "O=[N+]([O-])c1c(Cl)c(Cl)c(Cl)c(Cl)c1Cl", "Potency": "inactive"}
{"compound": "CN1CSC(=S)N(C)C1", "Potency": "inactive"}
{"compound": "ClCC(Cl)Cl", "activity change, negative = cytotoxicity": -0.257}
{"compound": "C=CC(=O)OCCO", "activity change, negative = cytotoxicity": 12.4}
{"compound": "CC(C)Br", "activity change, negative = cytotoxicity": 5.77}
{"compound": "O=[N+]([O-])c1ccc(O)c([N+](=O)[O-])c1", "activity change, negative = cytotoxicity": -4.32}
{"compound": "CC(C)[N+](=O)[O-]", "activity change, negative = cytotoxicity": -10.4}
{"compound": "CCCC[N+](=O)[O-]", "activity change, negative = cytotoxicity": 2.44}
{"compound": "Cc1cc(-c2cc(C)c(N)c(C)c2)cc(C)c1N", "activity change, negative = cytotoxicity": -1.52}
{"compound": "Nc1cc(Cl)ccc1O", "activity change, negative = cytotoxicity": 3.58}
{"compound": "CCN(N=O)C(N)=O", "activity change, negative = cytotoxicity": -2.67}
{"compound": "N#CC(Cl)(Cl)Cl", "activity change, negative = cytotoxicity": -8.65}
{"compound": "CCCCC(CC)COC(=O)c1ccc(C(=O)OCC(CC)CCCC)c(C(=O)OCC(CC)CCCC)c1", "note": "(stereo not given)", "activity change, negative = cytotoxicity": -3.95}
{"compound": "O=C(O)C(Br)CBr", "note": "(stereo not given)", "activity change, negative = cytotoxicity": -8.37}
{"compound": "Nc1c(Br)cc([N+](=O)[O-])cc1[N+](=O)[O-]", "activity change, negative = cytotoxicity": -12.1}
{"compound": "O=[N+]([O-])c1ccccc1CCl", "activity change, negative = cytotoxicity": -11.9}
{"compound": "Cc1cc(C)cc(OP(=O)(Oc2cc(C)cc(C)c2)Oc2cc(C)cc(C)c2)c1", "activity change, negative = cytotoxicity": -6.78}
{"compound": "N#CC(Br)Br", "activity change, negative = cytotoxicity": 8.05}
{"compound": "O=C(O)C(Cl)Br", "note": "(stereo not given)", "activity change, negative = cytotoxicity": -2.77}
{"compound": "COP(=S)(OC)SCn1nnc2ccccc2c1=O", "Potency": "inactive"}
{"compound": "Nc1ccc([N+](=O)[O-])cc1N", "Potency": "inactive"}
{"compound": "O=C(O)c1cccc(Cl)c1", "activity change, negative = cytotoxicity": -7.88}
{"compound": "Cc1cc(N=Nc2ccccc2C)ccc1N", "Potency": "inactive"}
{"compound": "OCCCCO", "activity change, negative = cytotoxicity": -2.94}
{"compound": "O=[N+]([O-])c1cc(Cl)c(Cl)c(Cl)c1", "activity change, negative = cytotoxicity": 1.84}
{"compound": "CC(C)(COCC1CO1)COCC1CO1", "note": "(stereo not given)", "activity change, negative = cytotoxicity": -2.9}
{"compound": "Cc1ccc2c(c1N)C(=O)c1ccccc1C2=O", "Potency": "inactive"}
{"compound": "COc1ccccc1N", "activity change, negative = cytotoxicity": -2.57}
{"compound": "CC(C)(C)OOC(=O)c1ccccc1", "Potency": "inactive"}
{"compound": "c1ccc(N=NNc2ccccc2)cc1", "Potency": "inactive"}
{"compound": "COC(C)(C)C", "activity change, negative = cytotoxicity": -4.04}
{"compound": "C(CCOCC1CO1)COCC1CO1", "note": "(stereo not given)", "activity change, negative = cytotoxicity": 0.894}
{"compound": "CN(C)c1ccc(N)cc1", "activity change, negative = cytotoxicity": -18.5}
{"compound": "O=[N+]([O-])/C=C/c1ccccc1", "activity change, negative = cytotoxicity": -6.08}
{"biological_target": "Nuclear receptor subfamily 1 group I member 2 (Rattus norvegicus) (UniProt Q9R1A7)", "sequence (Q9R1A7 whole entry, looked up)": "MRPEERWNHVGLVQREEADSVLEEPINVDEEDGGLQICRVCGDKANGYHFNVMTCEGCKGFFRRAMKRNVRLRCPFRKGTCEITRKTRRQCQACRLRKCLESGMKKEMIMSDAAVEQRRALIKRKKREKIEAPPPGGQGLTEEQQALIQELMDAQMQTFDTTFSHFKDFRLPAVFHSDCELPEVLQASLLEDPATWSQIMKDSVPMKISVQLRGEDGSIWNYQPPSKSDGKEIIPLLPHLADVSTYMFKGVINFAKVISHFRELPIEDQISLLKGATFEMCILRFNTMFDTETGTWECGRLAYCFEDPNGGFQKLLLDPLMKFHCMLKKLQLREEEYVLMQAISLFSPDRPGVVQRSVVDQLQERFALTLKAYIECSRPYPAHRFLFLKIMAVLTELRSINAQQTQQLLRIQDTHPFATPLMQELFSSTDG", "experiment": "qHTS assay for small molecule activators of the rat pregnane X receptor (rPXR) signaling pathway (AID 651751; call rule not given here; note: 0% is about no effect)", "conditions": "rPXR reporter cells, luciferase (One-Glo), 24 h"}
{"compound": "O=C(O)C(Br)Br", "max response": "1.77%"}
{"compound": "Oc1c(Cl)c(Cl)cc(Cl)c1Cl", "max response": "-8.76%"}
{"compound": "O=[N+]([O-])c1c(Cl)c(Cl)c(Cl)c(Cl)c1Cl", "max response": "-3.78% and 1.81%"}
{"compound": "CN1CSC(=S)N(C)C1", "max response": "-10.5% and -8.21%"}
{"compound": "ClCC(Cl)Cl", "max response": "-0.324%"}
{"compound": "C=CC(=O)OCCO", "max response": "0.767%"}
{"compound": "CC(C)Br", "max response": "-2.97%"}
{"compound": "CC(C)[N+](=O)[O-]", "max response": "1.27%"}
{"compound": "CCCC[N+](=O)[O-]", "max response": "1.76%"}
{"compound": "Cc1cc(-c2cc(C)c(N)c(C)c2)cc(C)c1N", "max response": "14.1%"}
{"compound": "N#CC(Cl)(Cl)Cl", "max response": "3.31%"}
{"compound": "CCCCC(CC)COC(=O)c1ccc(C(=O)OCC(CC)CCCC)c(C(=O)OCC(CC)CCCC)c1", "note": "(stereo not given)", "max response": "0.711%"}
{"compound": "O=C(O)C(Br)CBr", "note": "(stereo not given)", "max response": "-3.61%"}
{"compound": "Nc1c(Br)cc([N+](=O)[O-])cc1[N+](=O)[O-]", "max response": "14.9%"}
{"compound": "O=[N+]([O-])c1ccccc1CCl", "max response": "5.58%"}
{"compound": "N#CC(Br)Br", "max response": "-7.42%"}
{"compound": "O=C(O)C(Cl)Br", "note": "(stereo not given)", "max response": "-1.1%"}
{"compound": "COP(=S)(OC)SCn1nnc2ccccc2c1=O", "max response": "0.903% and 4.17%"}
{"compound": "Nc1ccc([N+](=O)[O-])cc1N", "max response": "-5.6% and -2.56%"}
{"compound": "O=C(O)c1cccc(Cl)c1", "max response": "0.516%"}
{"compound": "O=[N+]([O-])c1cc(Cl)c(Cl)c(Cl)c1", "max response": "-3.17%"}
{"compound": "CC(C)(COCC1CO1)COCC1CO1", "note": "(stereo not given)", "max response": "1.93%"}
{"compound": "COc1ccccc1N", "max response": "20.9%"}
{"compound": "CC(C)(C)OOC(=O)c1ccccc1", "max response": "2.87% and -0.927%"}
{"compound": "COC(C)(C)C", "max response": "3.77%"}
{"compound": "C(CCOCC1CO1)COCC1CO1", "note": "(stereo not given)", "max response": "2.78%"}
